The supplement of paper PMC11417369
± gives the standard deviation of the averaged measurements. The full ranking holds about 25,000 sequences; the median of “ln(normalized median fluorescence intensity)” is about 10, and the highest 2% start at about 12. This excerpt belongs to a sample that is enriched for the highest values.

test system: PfAP2-G AP2 domain (GST-tagged); experiment: gcPBM binding intensity (ln(normalized median fluorescence intensity)); higher = stronger DNA binding
How it was run: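 In this array assay, P. falciparum DNA-binding domains with a GST tag, expressed in E. coli, were applied for 1 h to primer-extended double-stranded 36-bp intergenic genomic probes and negative controls on an Agilent 4 × 180k array. Bound protein was visualised with Alexa488 anti-GST antibody at 488 nm. Binding intensity is the highest Masliner-normalised natural-log median intensity across replicate spots of either probe orientation.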

| Sequence | gcPBM binding intensity (ln) |
| --- | --- |
| TTTTTTTTTTTTACGTGTACATAAATGTTAAGTAAT [XGTACX_site3901] | 11.4 ± 0.91 |
| ATTTATATATATTTATGTACGTATTAATTTTTTTTT [XGTACX_site3877] | 11.5 ± 0.88 |
| ATATATATTTATATATGTACATATTTTTGTGTATTT [XGTACX_site1183] | 11.3 ± 0.79 |
| ATAAATATTTACAAAAGTACACATAACTTTAGATAT [XGTACX_site1685] | 11.4 ± 0.9 |
| TTTGTAATAAACTACTTTTTTTTTTTTTTTTTTTTT [CACACA_negctrl_site571] | 10.9 ± 0.35 |
| AAACAACATGGACACGCACACACAAAAAAAGCATGC [CACACA_site73] | 11 ± 0.48 |
| TTAATATAATAGAAGTGTACACACATATTTATGTGT [XGTACX_site6672] | 11.5 ± 0.78 |
| GACATTTCTTGGGATACATGCATGTCCCAGAACAAA [TGCATGCA_site271] | 10.6 ± 0.4 |
| TCGTATTTAAAATGTAGTACATAATTTGAAAAATAA [XGTACX_site5832] | 11.6 ± 0.83 |
| TATTTTTACCCATAAAGTACACATAAATATAAAATA [XGTACX_site177] | 11.5 ± 1 |
| ATATAAACATGTTTGTGTACGTAATATGAAAAATAA [XGTACX_site8157] | 11.7 ± 1 |
| AATAATATATTTAGGGGTACATAATAATATATTTTA [XGTACX_site8366] | 11.6 ± 1.1 |
| TTCTATATATATATAGACAAACGATAAAATAAAAAA [GTGCAC_negctrl_site142] | 10.1 ± 0.23 |
| TCCCACTGTTATATTGAAAAAAAAAAAAAAAAAAAA [TGCATGCA_negctrl_site288] | 9.82 ± 0.5 |
| ATAAAATAAAAAAGTAGTACACACTTCACGATATTT [XGTACX_site8289] | 11.5 ± 0.84 |
| TTACATTATATACATACACACCCACCCACAAAAAAA [CACACA_site8187] | 10.7 ± 0.47 |
| AAAATATATACACAAACATGCATATAATAAATAAAT [TGCATGCA_site711] | 9.895 ± 0.064 |
| GTTTTAAAACAAATATGTACACATAATATAGGAAAG [XGTACX_site1803] | 11.7 ± 0.82 |
| AATATATTTATATAGTGTACATTTTTTATATATGTA [XGTACX_site8142] | 11.3 ± 0.78 |
| ATAATTAACAAATACACACACACACGCCCACAAAAA [CACACA_site6389] | 10.9 ± 0.54 |
| TATGCTATTATATATGTACACACCAATTTATTTATA [CACACA_site3918] | 11.3 ± 0.74 |
| AATTAATAAAAAAGGTGTACAGTAAATGCAATAATC [XGTACX_site7956] | 11.7 ± 0.99 |
| AGGCGTGAAATATACGTACACACATTATTTATATTT [CACACA_site2558] | 11.6 ± 1 |

| Sequence | gcPBM binding intensity (ln) |
| --- | --- |
| ATATTATATTGGATGTTGCACTTAACAAAAGGATAT [GTGCAC_site9478] | 10.2 ± 0.23 |
| AATAATGTATGAAATAAACACACAAGTAAGTACATA [CACACA_site8776] | 11.7 ± 0.91 |
| AAATTAAAATATAATACACACATAAAAAAAAAAAAA [CACACA_site4183] | 9.82 ± 0.38 |
| AGAATAAGAATTATTAGTACTTATAAATATTATATT [XGTACX_site7228] | 10.9 ± 0.58 |
| TTTTTTTTTTTAAAATGTACACGTAATTACATATAT [XGTACX_site752] | 11.4 ± 0.95 |
| TATTGTATCCTTAATGCATGCACCAAATAAAAAAAG [TGCATGCA_site541] | 10.5 ± 0.54 |
| CAAATAAAAATAAGGAGTACAATTAAAAAAGGAAGG [XGTACX_site4366] | 11.6 ± 0.91 |
| CGGCACATTCTATATACACACATATAAATATATACA [CACACA_site566] | 9.97 ± 0.042 |
| TAAGTCGCCAAAAGGTGTACACATAATGCATTATCA [XGTACX_site8852] | 11.8 ± 0.79 |
| CATATATAACATATAACACACATACTTAGTATTACA [CACACA_site5674] | 10.1 ± 0.24 |
| TATGTGTAATATTTTTGTACAGAAAAAAAAAAAAAA [XGTACX_site7075] | 10.8 ± 0.77 |
| CAGTTATTTTAATGTGGTACACAATTTTAAAATTAT [XGTACX_site8571] | 11.5 ± 0.93 |
| CATAATGTAAATAAGTGTACACATATATAATACATA [XGTACX_site3108] | 11.6 ± 0.9 |
| TATAAACGTATAATATGTACACACACATATATACAA [XGTACX_site1686] | 11.3 ± 0.94 |
| TTTATATGTATTAAGTGTACACATATAATGTGTTTT [XGTACX_site4890] | 11.6 ± 0.87 |
| ACATATATTTCAAAGTGTACGCACAATTTTTTTTAC [XGTACX_site6166] | 11.7 ± 1 |
| TGCTCTAATTTATATACACACAAATATGTACACATA [CACACA_site7845] | 11.7 ± 1.2 |
| AGAAATTAATCGAAGTGTACATATAAACATACATAT [XGTACX_site5518] | 11.3 ± 0.69 |
| AAAATTTTTCTTAAAGCATGCACAATTAAGAAGACG [TGCATGCA_site883] | 10.2 ± 0.13 |
| TCACACCTTTTTGGTTGTACTTAAATTTCTTTTTTT [XGTACX_site6438] | 11.2 ± 0.75 |
| GCTTATTTTAATTCTTGTACTTATTTATATACAAAT [XGTACX_site2099] | 11.2 ± 0.83 |
| AATATATAAATTGACACACACATATATACATATATA [CACACA_site1213] | 10.1 ± 0.11 |
| TTGTACTACAATCCTTTATTTATTTAAACCTGTATG [CACACA_negctrl_site428] | 11.6 ± 1.1 |

| Sequence | gcPBM binding intensity (ln) |
| --- | --- |
| GAAAGAATAAAATAAACATGCAAATAAAACATAAAA [TGCATGCA_site471] | 9.81 ± 0.2 |
| TTGTATTAAAATCAAGTGCATATAATTTAAGTTCAT [GTGCAC_site9495] | 10 ± 0.16 |
| AATAAATATATTAAAAGTACACAAATATTATTTAAT [XGTACX_site2482] | 11.4 ± 0.76 |
| TCACTATAATAATTTACACACATTTTAAGAAAATGG [CACACA_site5867] | 10 ± 0.18 |
| ATATATGTGTATGTATGTACTTATATTTTTTTTTAT [XGTACX_site1733] | 11.2 ± 0.78 |
| CATATACACGAACACACACACATATATATATATATA [CACACA_site4437] | 10.5 ± 0.68 |
| AAAAAAGAAAAAAGGACACACATAAATATACTCACG [CACACA_site2904] | 11.2 ± 0.91 |
| GAGAAAAGGAAATTCACACATATAAAGAAAGATCTA [CACACA_site5420] | 9.865 ± 0.064 |
| ACATCATTTTTATGTACACACACATATACGTTGAAT [CACACA_site5095] | 11.6 ± 0.98 |
| TTATATATATGACTTTGTACATATACATATTTTTTA [XGTACX_site4669] | 10.7 ± 0.54 |
| TAACAATAACTTTATACACACATAATATAAATATAT [CACACA_site7635] | 9.87 ± 0.014 |
| CTATCATATTTATGCACACAAAAATAATTAATTCGT [CACACA_site2614] | 10.2 ± 0.23 |
| ATTCTGAATGTTATGCGTACATATTAATCCTATTTA [XGTACX_site1216] | 11.5 ± 0.93 |
| AATTTTTTTTTATTGTGTACTTATTTTTTTATATTT [XGTACX_site917] | 11.7 ± 0.88 |
| TTGTAGATATTTATATGTACGAATTTATAAATATAG [XGTACX_site3611] | 11.1 ± 0.76 |
| TTATTTATTTATATAGTGCAATAAACACATAAATAG | 10.1 ± 0.26 |
| ATATATATAATTTGTACACACAAATATGCATATATA [CACACA_site3432] | 11.3 ± 0.98 |
| ATATAAATATTTATTAGTACACATTAGTGTAGTTTT [XGTACX_site4493] | 11.5 ± 0.88 |
| TTTTGGATACTTCATTTGTCCTGTTTTTTTTTTTTA [CACACA_negctrl_site399] | 10.7 ± 0.37 |
| AAGTATAAATAAAGGCGTACACATGTAAATTATATT [XGTACX_site126] | 11.7 ± 1.1 |
| TGTATAGTCTAAAGTTGTACAAAAAAAAAAAAAAAA [XGTACX_site5764] | 11.3 ± 1 |
| CGCCCACAGATATATACACACATATATAAATAAATA [CACACA_site6877] | 10.1 ± 0.3 |
| TCTTATTTTTTTATATATACAAAGTTTTATATATAT [GTGCAC_negctrl_site314] | 9.915 ± 0.049 |

| Sequence | gcPBM binding intensity (ln) |
| --- | --- |
| TTTTATTTATCTTAATGTACACATTTATATATATAT [XGTACX_site8588] | 11.7 ± 1.3 |
| TTATATATTTTTATGTGTACTTATATATATATATAT [XGTACX_site6211] | 11.7 ± 1.1 |
| CAAACAAACGGACACACACACACACCCAAAAATGAT [CACACA_site5363] | 11.2 ± 0.69 |
| ATAAATGAAAAAAAGCGTACATATAAAAAAATATAT [XGTACX_site5063] | 11.6 ± 1 |
| ACATATAAAATGTATACACACAAATATTACATATAT [CACACA_site1472] | 10.1 ± 0.11 |
| CAAGGAACCAGACACACACACATAAATGTATATATA [CACACA_site752] | 10.1 ± 0.18 |
| AAATTAAATAAATTTACACACTAAAAATTACAGATA [CACACA_site4722] | 9.88 ± 0.028 |
| TTTTAAAGAAAAAAATGTACAAAATTTTTATTTTAA [XGTACX_site1496] | 10.6 ± 0.35 |
| AATATGACGTAGTGGTGTACACACATGGTACCTTTA [XGTACX_site3147] | 11.7 ± 0.83 |
| CTTCCTATATTTTACTGTACTTTTTTTTTTTTTTTT [XGTACX_site4016] | 11.7 ± 0.98 |
| ATAAGAAAAAGACACACACACAAAAAAAAAAAAAAA [CACACA_site2828] | 9.95 ± 0.49 |
| TTGTGAAATAAAATTTGTACACACATATATATATAT [XGTACX_site1078] | 11.2 ± 0.86 |
| TCTTACTAATTTATGGGGACTTATCACCTATTCAGT [CACACA_negctrl_site652] | 10.5 ± 0.23 |
| AGAAAATATACAAAACGTACTTATATATTATATCTA [XGTACX_site3104] | 10.9 ± 0.69 |
| TAATATATTTATAAGTGTACACATTATATAAATCCC [XGTACX_site8875] | 11.7 ± 0.74 |
| TAAAATTTTGTTTGTTGTACTTATTTTCGTGTCAAC [XGTACX_site8277] | 11.6 ± 1 |
| AAATTACCCTTGTGTACACATATATTATCTGTATTA [CACACA_site4514] | 12 ± 1.4 |
| TATAATTTATAAGTAGTGCATTTCTTTTCATTTTTA | 10.03 ± 0.057 |
| AACACCAAACAAAGGTGTACATATAGGAAAAAATCT [XGTACX_site1006] | 11.3 ± 0.81 |
| TTTTTTTTAGTATGAACACACATATATATTATAAAA [CACACA_site2935] | 10.1 ± 0.25 |
